Measured values from PubChem BioAssay AID1851 (National Center for Advancing Translational Sciences (NCATS), 2009).
In all, about 16,000 compounds went through this assay and about 5,100 (32%) were called active. Another 25% or so got no clear call; they are omitted. The list shows a part of the results. Values without a mark were called inactive. Calls follow the shape of the dose curve; as a rule, active = well fitted curve in the direction sought with a large enough effect; inconclusive = small, poorly fitted or top-dose-only effect, or effect the other way; inactive = no such curve, though single readings can be large or run the other way.

Target: Cytochrome P450 3A4 (Homo sapiens) (UniProt P08684)
Sequence (P08684 whole entry, looked up): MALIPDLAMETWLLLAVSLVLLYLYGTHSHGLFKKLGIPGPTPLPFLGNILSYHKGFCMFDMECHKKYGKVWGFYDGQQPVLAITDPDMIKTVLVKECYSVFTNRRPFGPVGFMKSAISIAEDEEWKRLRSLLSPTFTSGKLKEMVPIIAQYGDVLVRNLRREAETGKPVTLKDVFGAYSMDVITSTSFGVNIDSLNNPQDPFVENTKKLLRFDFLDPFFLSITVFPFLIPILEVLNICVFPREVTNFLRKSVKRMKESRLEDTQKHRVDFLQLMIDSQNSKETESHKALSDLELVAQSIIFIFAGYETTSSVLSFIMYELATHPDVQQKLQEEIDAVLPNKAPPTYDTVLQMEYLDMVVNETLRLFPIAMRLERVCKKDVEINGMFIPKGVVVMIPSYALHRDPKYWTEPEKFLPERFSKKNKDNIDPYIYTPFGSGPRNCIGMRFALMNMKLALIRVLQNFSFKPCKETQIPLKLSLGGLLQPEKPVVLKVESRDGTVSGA
Assay: Cytochrome panel assay with activity outcomes
Conditions: recombinant CYP, pro-luciferin dealkylation, luminescence, p450-cyp3a4; series mostly up to 57.1 µM; activity, negative = inhibition: at the top concentration
% is scaled to controls: 0 for no effect and ±100 for the full control effect.

Compound	AC50	activity, negative = inhibition
N#C[C@H]1CN[C@H](N)N[C@@H]1N		-6.92% [at 11.4 µM]
CCNc1nc(NCC)nc(N(C)N)n1		-10.2%
CCSc1nc2c(c(=O)[nH]1)C(c1ccncc1)C(C(=O)OC(C)C)=C(C)N2 (centres undefined)	1.12 µM (active)	
Cn1c(-c2ccc3c(c2)OCO3)cc(=O)c2ccccc21	10 µM (active)	
COC(=O)Nc1nc2ccc(C(=O)c3ccccc3)cc2[nH]1		-1.41% [at 25.6 µM]
CCOC(=O)c1cccc(C(=O)OCC)n1		-1.92%
CSC1(SC2=NCCN2)SC2(NCCN2)S1	1.26 µM (active)	
COc1ccc(Oc2ncc3nc(-c4ccc(F)cc4)c(=O)n(Cc4cccs4)c3n2)cc1	15.8 µM (active)	
Cc1ccc(C(=O)Oc2cc(C)n(C)c(=O)c2)cc1		-2.99%
CC(C)CN1CCC2(CC1)CCN(S(=O)(=O)c1ccccc1)CC2		-5.33%
O=S(=O)(O)c1cc(N=[N+]([O-])c2cc(S(=O)(=O)O)c3ccccc3c2)cc2ccccc12		-21.4% [at 11.4 µM]
COc1ccc(NC(=O)CN2c3cccc4cccc(c34)S2(=O)=O)cc1	4.47 µM (active)	
Cn1c(=O)c2c(nc(N/N=C\c3ccccc3C(=O)O)n2C)n(C)c1=O		5.51% [at 11.4 µM]
CN(C)C(=O)c1ccc(-c2cc(N(C)Cc3ccco3)ncn2)cc1		25.6%
COc1ccc(/C=N/n2cnc3c([nH]c4ccc(Br)cc43)c2=O)cc1CN1CCOCC1	5.01 µM (active)	
CCCCc1c(O)nc(SCCN(C)C)n(-c2ccccc2)c1=O		-3.84%
CCN(CC)CCC(=O)Nc1ccc2c(c1)N(C(=O)CN(CC)CC)c1ccccc1CC2		3.63% [at 2.29 µM]
Cc1ccc(S(=O)(=O)NC(CC(C)C)C(=O)Oc2ccc3c4c(c(=O)oc3c2)CCC4)cc1 (centres undefined)	14.1 µM (active)	
C[C@@H](C(=O)Nc1ccc2ccccc2c1)[C@H]1C[C@]1(C)[C@H](NC(=O)Oc1ccc(F)cc1)c1ccccc1	0.794 µM (active)	
CN1CCN(c2ccc([N+](=O)[O-])cc2NC(=O)c2ccccc2Cl)CC1	inactive	
Cc1cc2nc(CCN(C(=S)NCC(C)C)C3CCCC3)[nH]c2cc1C	17.8 µM (active)	
COC(=O)C/C=C\[C@@H](C)[C@@H](/C=N\O[C@@H](C)CN1CCCc2nc(C)c(C)cc21)NS(=O)(=O)c1ccc(C)cc1		-80.9% [at 11.4 µM]
O=C1CCCC2=C1C(c1ccc(Cl)cc1)C1C(=O)c3ccccc3C1=N2 (centres undefined)	14.1 µM (active)	
O=C(c1csnn1)N1CCC2(CCCN(Cc3ccccc3)C2)CC1	inactive	
CCC(=O)Nc1c2c(nc3c1CCC3)CCCC2		-10.1%

Compound	AC50	activity, negative = inhibition
COc1ccc(Oc2c(Cl)cnn(-c3ccccc3)c2=O)cc1	14.1 µM (active)	
CC(C)NC(=O)c1ccc2c(=O)n(Cc3ccco3)c(=S)[nH]c2c1		-26%
C[C@@]12CC(=O)[C@@H]3[C@@H](CCC4=CC(=O)CC[C@]43C)[C@@H]1CC=C2CC(=O)O		-10.5% [at 11.4 µM]
COCC(=O)N1CCC2(CC1)CN(Cc1cc(C(F)(F)F)cc(C(F)(F)F)c1)C2		-17%
O=[N+]([O-])c1nccn1C[C@H](O)CN1CCCCC1		-20.2% [at 11.4 µM]
COc1ccccc1CC(=N)N1C[C@@H]2C(=O)CCC(c3ccccc3)(c3ccccc3)[C@@H]2C1	3.16 µM (active)	
CS(=O)(=O)N1CCN(c2ccccc2NC(=O)c2ccc(Br)o2)CC1	15.8 µM (active)	
CCCCN=c1sc(C(=O)OC)cc(=O)n1CCCC		-0.264%
CC(=O)NC1(c2ccc(F)cc2)CCN(C(=O)Nc2ccc(F)cc2F)CC1		-17.4%
Cc1cccc(NC(=O)CSc2nnc(-c3ccco3)c(-c3ccco3)n2)c1C	15.8 µM (active)	
O=c1c2ccc([N+](=O)[O-])c3cccc(c32)c2nc3ccccc3n12	0.891 µM (active)	
COCCn1c(Cc2ccccc2)nnc1SCc1nc2ccccc2c(=O)[nH]1	3.16 µM (active)	
O=C(c1ccccc1)N(Cc1ccco1)C1CCS(=O)(=O)C1 (centres undefined)		-11.5%
Cc1ccc(S(=O)(=O)NC(=O)Nc2ncn[nH]2)cc1		-2.15% [at 11.4 µM]
COc1ccc(O[C@H]2C=C[C@@H](c3ccccc3)O[C@H]2COC(=O)CC/C(C)=N/O[C@@H]2O[C@H](COC(C)=O)[C@H](OC(C)=O)[C@H](OC(C)=O)[C@H]2OC(C)=O)cc1	5.01 µM (active)	
Cc1ccccc1C(=O)NC(C)c1ccc2c(c1)CCCC2 (centres undefined)		-17.3%
Cn1cc(-c2nc3cnc(N4CCNCC4)nc3n(C)c2=O)c2ccccc21	20 µM (active)	
O=C(CSc1nnc(Cn2nnc3ccccc32)o1)Nc1cccc(Cl)c1	8.91 µM (active)	
C/C(CCc1ccc2c(c1)OCO2)=N\N=C1\NC(=O)CC(C(=O)Nc2ccccc2)S1 (centres undefined)	2.24 µM (active)	
Fc1ccc(Nc2nc(-c3ccoc3)nc3ccccc23)cc1	3.98 µM (active)	
COc1ccccc1-c1cc(C(F)(F)F)nc(S(=O)(=O)CCCC(=O)NC(C)C)n1	12.6 µM (active)	
Cc1ccc(OC(=O)c2cccc(C(=O)Oc3ccc(C)cn3)n2)nc1		-2.88%
CN(C)/C=C/C(=O)c1ccc(F)cc1		-10.5%
N#Cc1c(N)nc2c(c1-c1cccc(O)c1)CCCCCC2	4.47 µM (active)	
